High-throughput results deposited in PubChem BioAssay by Broad Institute.
TRPM1 prom inh: inhibitors of MITF-dependent TRPM1 promoter reporter, primary screen, cell-based, SK-MEL-5, single point, luciferase. SK-MEL-5 TRPM1 promoter luciferase, 24 h. inhibition, % at 12.5 µM. 0.83% of 330,000 active. AID 488899, 2010;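 active = mean inhibition across replicates of 60% or more, whatever share of single replicates reaches that level; inconclusive = some that reach 60%, reason not given; inactive = mean inhibition across replicates below 60%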
Shn3 3UTR inh: reduction of Shn3 3'UTR firefly luciferase signal, primary screen, Schnurri-3 inhibitor project, cell-based, Clone20 osteoblasts, set 2. 0.52% of 360,000 active. Clone20 osteoblast Shn3 3'UTR firefly luciferase, 24 h. inhibition, % at 12.5 µM;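 active = mean inhibition of at least 75% with every replicate also reaching 75%; inconclusive = mean inhibition at least 75% but some replicate below; inactive = mean inhibition below 75%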;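 note: 0% = median of neutral control wells and 100% = pilot-screen positive control compound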
aSyn UTR inh: MLPCN primary screen, SNCA 5' untranslated region. alpha-synuclein 5'UTR reporter, inhibitor activity. 0.82% of 300,000 active. inhibition, % (tested at 7.5 µM). AID 1813, 2009; in the data active = inhibition above about 60%; inconclusive = no clear call, values can overlap the other calls;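 note: H4 neuroglioblastoma cells stably carrying SNCA 5'UTR luciferase fusion; 0% = DMSO wells and 100% = positive control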
PAX8 reporter: inhibitors of PAX8-driven TPO luciferase reporter, primary screen, RMG-I cells, single concentration. SteadyGlo, 24 h. inhibition, % at 12.6 µM. 1.2% of 360,000 active;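 active = mean replicate inhibition at least 60% with every replicate also reaching 60%; inconclusive = only one of the two criteria is met; inactive = mean below 60% and not all replicates reaching 60%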;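 note: luciferase light reporting Pax8 driven TPO promoter activity; plate controls were median of neutral control wells for no effect and mitoxantrone controls for full effect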
LMP1 NFkB inh: EBV LMP1-driven NF-kappaB luciferase reporter inhibitors, primary screen, cell-based, luminescence, single point; LMP1-induced NF-kappaB luciferase reporter cells; inhibition, % at 12.5 µM; 0.69% of 350,000 active; in the data active = inhibition above about 41%; inconclusive = no clear call, values can overlap the other calls;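 note: 0% = neutral control wells and 100% = reference inhibitor control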
* = called active by the depositor; u = inconclusive; x = no result shown; ! = a repeat was not active. Shown are actives, neighbours in structure and some others; about 2.1% of the full set was active somewhere.

SMILES	TRPM1 prom inh	Shn3 3UTR inh	aSyn UTR inh	PAX8 reporter	LMP1 NFkB inh
CCc1cc2c(N3CCN(c4ccccc4)CC3)ncnc2s1	10	83	12	x	44*
O/N=C/c1cccc[n+]1CCCCCC[n+]1ccccc1/C=N/O	-6	-40	-1	-13	-11
CCCC(C)NC(C)C(=O)NC1CCCC1 (stereo not drawn)	7	21	3	x	66*
Cc1cccc(-c2ccc(C3[C@@H]4CN(C(=O)Nc5ccc(F)cc5)C[C@H]3N4)cc2)c1 (stereo partly drawn)	x	x	x	95*!	x
Cc1noc(C)c1NC(=O)Nc1ccc2c(c1)CC(=O)N([C@@H](C)CO)C[C@H](C)[C@H](CN(C)Cc1ccc(C(F)(F)F)cc1)O2	x	x	x	72*	x
CCOc1ccccc1C(=O)Nc1ccsc1C(=O)OC	35	3	65*	17	14
C/C(=N\NC(=O)C(C)Oc1ccc([N+](=O)[O-])cc1)c1ccccn1 (stereo not drawn)	83*	83*	72*	x	20
COc1cc(/C=N/Nc2nc(N3CCCC3)nc(N3CCCC3)n2)ccc1O	3	-8	0	x	-9
C[C@@H]1CN([C@@H](C)CO)C(=O)c2cc(NS(=O)(=O)c3ccc(Cl)cc3)ccc2O[C@@H](C)CCCCO[C@H]1CN(C)Cc1ccc(C(F)(F)F)cc1	x	x	x	102*	x
O=C(C[C@H]1C[C@H]2c3cc(NC(=O)C4CCC4)ccc3O[C@H]2[C@H](CO)O1)NCc1ccncc1	x	x	x	-16	x
Cc1cccc(-n2ncc3c2CCCC3NC(=O)c2ccc[n+]([O-])c2)c1C (stereo not drawn)	26	62	-7	20	6
C=CCn1c(SCC(=O)c2[nH]c(C)c(C(C)=O)c2C)nnc1-c1ccncc1	3	7	34	x	-5
O=C(C[C@H]1CC[C@@H]2[C@H](COC[C@@H](O)CN2S(=O)(=O)c2cccc(Cl)c2)O1)Nc1ccc(-c2ccccc2)cc1	x	x	x	106*	x
Cc1ccc2cc(CN(Cc3ccco3)S(=O)(=O)c3c(C)ccc4nsnc34)c(=O)[nH]c2c1	6	2	48	x	-1
COc1cccc(/C=C2\SC(=S)N(CCCC(=O)N3CCCCC3)C2=O)c1	21	-16	26	27	3
CS(=O)(=O)N(CC(=O)Nc1ccccc1)c1cccc(Cl)c1Cl	4	0	-8	12	-3
C=C(CN(C)C)C(=O)c1cc(C)ccc1C	106*	95*	x	52	-6
O=C(Nc1ccc(Cl)c(Cl)c1)Nc1nc(-c2ccccc2)cs1	10	41	-1	20	56*
Cc1ccccc1NC(=O)c1ccc(F)c(S(=O)(=O)N2CCCCC2)c1	-3	7	10	12	6
C[C@@H]1CN([C@H](C)CO)C(=O)Cc2cc(NC(=O)Nc3ccc(F)cc3)ccc2O[C@@H]1CN(C)Cc1ccc(Cl)c(Cl)c1	x	x	x	109*	x
CC(C)c1ccc(OCC(=O)NC2CCCC2)cc1	-22	-23	-14	-6	-15
O=C(C[C@H]1CC[C@@H](NC(=O)c2ccc(F)cc2)[C@H](CO)O1)NCCc1ccncc1	x	x	x	-4	x
O=C1CN(S(=O)(=O)c2cc(Br)ccc2Br)CCN1	x	-19	x	-8	-4
Cc1nn(-c2ccccc2)c(C)c1-c1cc(C(=O)N/N=C/c2ccc(O)cc2)[nH]n1	-1	-2	-1	52	6
COCCNC(=O)CCc1nnc(Cc2ccc(-c3ccccc3)cc2)o1	2	-27	7	3	-4
SMILES	TRPM1 prom inh	Shn3 3UTR inh	aSyn UTR inh	PAX8 reporter	LMP1 NFkB inh
Cc1cccc(N2CCN(C(=S)Nc3ccc4nc(N5CCN(C)CC5)cc(C)c4c3)CC2)c1C	96*	85	95*	5	82*
O=C(N/N=C\c1ccc(Cl)s1)C1COc2ccccc2O1 (stereo not drawn)	-10	3	-67	22	-11
COc1cc(/C=N/NC(=O)c2ccc(CN3C(=O)c4cccc5cccc3c45)cc2)cc(OC)c1O	-5	8	14	98*	11
CCC(=O)Oc1ccc2ccccc2c1CNC(=O)c1ccccc1	19	11	12	9	-1
CC(C)(C)C(=O)Cn1ncc(Cl)c(Cl)c1=O	91*	34	-56	57	1
O=C(CCc1nnc(Cc2ccc(-c3ccccc3)cc2)o1)NCCc1ccccn1	-8	-7	12	-13	2
O=C(O)c1ccc2nc(-c3ccccc3)sc2c1	-25	20	-7	74*	11
